Each structure is given as a SMILES string. Values joined by “and” are separate entries in the source; they are usually repeats but may differ in a detail not shown here. Equal entries are not always repeated. Inconclusive results are not listed. Some compounds were tested as several samples or in several runs, with calls that do not always agree. Active and inactive are the calls of the source. Calls come from the whole dose curve; as a rule, active = well fitted curve in the direction sought with a large enough effect; inconclusive = small, poorly fitted or top-dose-only effect, or another doubt; inactive = no such curve, though single readings can be large; an effect the other way counts as inactive or inconclusive.

Assay [1] has as its target Cytochrome P450 2C9 (Homo sapiens) (UniProt P11712). The assay can be described thus: qHTS Assay for Inhibitors and Substrates of Cytochrome P450 2C9 (AID 883). For activity change, negative = inhibition: % is set by controls: 0 for no effect and ±100 for the full control effect. Note: nearly all actives have a fitted effect of over 60% in size. Note: potency is the fitted concentration of half-maximal effect. The method in brief:
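Signal: luciferase luminescence reporting luciferin produced by CYP2C9. Conditions: 10nM enzyme, Luciferin-H 100uM at KM, 25mM KPO4, 37C, 60 min NADPH-driven reaction. Reference: 57uM sulphaphenazole as 100% inhibition.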

Assay [2] deals with Cytochrome P450 3A4 (Homo sapiens) (UniProt P08684). The assay can be described thus: qHTS Assay for Inhibitors and Substrates of Cytochrome P450 3A4 (AID 884). Note: series mostly up to about 57 µM; % is set by controls: 0 for no effect and ±100 for the full control effect; nearly all actives have a fitted effect of over 50% in size. The method in brief:
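20 nM human CYP3A4 with 25 uM Luciferin-PPXE (at KM) in 200 mM KPO4, preincubated 10 min with compound; NADPH regeneration started a 60 min RT reaction. Luciferin detected by luminescence, normalized to 57 uM ketoconazole as full inhibition.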

Assay [3] concerns the target Cytochrome P450 2D6 (Homo sapiens) (UniProt P10635). The assay is described as follows: qHTS Assay for Inhibitors and Substrates of Cytochrome P450 2D6 (AID 891).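 For activity change, negative = inhibition: luciferin methyl ether substrate demethylated by CYP2D6 with NADPH regeneration; % is set by controls: 0 for no effect and ±100 for the full control effect.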 Note: nearly all actives have a fitted effect of over 60% in size. Note: potency is the fitted concentration of half-maximal effect. The method in brief: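 Human CYP2D6 (5 nM) with 30 uM Luciferin-ME EGE (at Km) in 100 mM KPO4, compound preincubated 10 min, then NADPH regeneration system for 60 min at room temperature. Luciferin read by luminescence; normalized to 1.43 uM quinidine.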

Assay [4] deals with Cytochrome P450 2C19 (Homo sapiens) (UniProt P33261). The assay is described as follows: qHTS Assay for Inhibitors and Substrates of Cytochrome P450 2C19 (AID 899). Note: nearly all actives have a fitted effect of over 60% in size. Note: potency is the fitted concentration of half-maximal effect. The method, boiled down: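 Signal comes from luciferase acting on luciferin released by CYP2C19-mediated hydroxylation of Luciferin-H EGE, 10uM (KM). Assay mix: 5nM enzyme, 50mM KPO4; 60 min at 37C with NADPH regeneration. Data normalized against 57uM ketoconazole.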
For orientation: In qHTS, concentration-response curves come from the screen itself.

The target in assay [5] is Cytochrome P450 3A4 (Homo sapiens) (UniProt P08684). The assay can be described thus: qHTS Assay for Activators of Cytochrome P450 3A4 (AID 885). Note: nearly all actives have a fitted effect of over 65% in size. The method in brief: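 20nM CYP3A4 + 25uM Luciferin-PPXE (=KM), 200mM KPO4; cpd 10 min RT; NADPH regen, 60 min RT; stop w/ detection buffer, 20 min; luminescence. Normalized to 57 uM ketoconazole.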
Chain of Cytochrome P450 3A4 (Homo sapiens) (P08684 whole entry, looked up): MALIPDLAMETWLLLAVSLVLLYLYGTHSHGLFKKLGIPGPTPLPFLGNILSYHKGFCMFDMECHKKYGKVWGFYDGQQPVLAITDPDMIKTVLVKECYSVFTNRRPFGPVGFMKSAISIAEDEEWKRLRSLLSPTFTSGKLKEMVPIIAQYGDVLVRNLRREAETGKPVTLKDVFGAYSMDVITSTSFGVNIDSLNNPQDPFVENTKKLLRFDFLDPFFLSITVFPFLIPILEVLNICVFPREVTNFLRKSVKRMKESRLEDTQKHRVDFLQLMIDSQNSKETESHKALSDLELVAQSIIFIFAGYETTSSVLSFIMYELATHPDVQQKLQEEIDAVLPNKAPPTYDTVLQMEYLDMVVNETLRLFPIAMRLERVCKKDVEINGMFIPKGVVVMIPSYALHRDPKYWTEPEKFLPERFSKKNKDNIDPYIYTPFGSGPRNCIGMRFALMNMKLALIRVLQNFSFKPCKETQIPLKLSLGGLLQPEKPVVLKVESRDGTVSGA

Chain of Cytochrome P450 2C19 (Homo sapiens) (P33261 whole entry, looked up): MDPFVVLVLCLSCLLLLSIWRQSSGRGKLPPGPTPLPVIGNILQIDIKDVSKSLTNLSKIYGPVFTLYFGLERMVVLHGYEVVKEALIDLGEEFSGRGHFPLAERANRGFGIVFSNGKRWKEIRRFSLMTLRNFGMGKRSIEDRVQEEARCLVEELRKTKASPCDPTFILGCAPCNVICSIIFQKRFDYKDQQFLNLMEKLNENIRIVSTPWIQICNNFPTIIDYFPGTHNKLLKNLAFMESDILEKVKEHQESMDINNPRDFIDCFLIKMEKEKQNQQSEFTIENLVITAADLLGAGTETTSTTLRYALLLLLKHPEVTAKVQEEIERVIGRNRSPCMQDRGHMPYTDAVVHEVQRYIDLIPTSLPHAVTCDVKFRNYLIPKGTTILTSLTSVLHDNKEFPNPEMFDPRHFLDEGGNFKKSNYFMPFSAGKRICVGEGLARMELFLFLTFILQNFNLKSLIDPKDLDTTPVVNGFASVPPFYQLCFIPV
Chain of Cytochrome P450 2D6 (Homo sapiens) (P10635 whole entry, looked up): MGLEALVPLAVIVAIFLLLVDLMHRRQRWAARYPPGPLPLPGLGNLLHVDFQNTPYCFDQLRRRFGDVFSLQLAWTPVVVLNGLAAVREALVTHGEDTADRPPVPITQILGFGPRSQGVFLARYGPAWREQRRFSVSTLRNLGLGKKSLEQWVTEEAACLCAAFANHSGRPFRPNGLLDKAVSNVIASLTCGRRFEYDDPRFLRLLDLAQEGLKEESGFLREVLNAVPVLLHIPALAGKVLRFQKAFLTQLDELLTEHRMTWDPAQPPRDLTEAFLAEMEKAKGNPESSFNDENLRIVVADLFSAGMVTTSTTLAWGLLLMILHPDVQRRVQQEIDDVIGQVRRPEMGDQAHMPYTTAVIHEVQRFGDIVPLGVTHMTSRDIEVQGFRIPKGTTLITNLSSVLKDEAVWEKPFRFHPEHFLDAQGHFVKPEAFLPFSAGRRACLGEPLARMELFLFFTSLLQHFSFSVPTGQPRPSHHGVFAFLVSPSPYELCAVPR
Chain of Cytochrome P450 2C9 (Homo sapiens) (P11712 whole entry, looked up): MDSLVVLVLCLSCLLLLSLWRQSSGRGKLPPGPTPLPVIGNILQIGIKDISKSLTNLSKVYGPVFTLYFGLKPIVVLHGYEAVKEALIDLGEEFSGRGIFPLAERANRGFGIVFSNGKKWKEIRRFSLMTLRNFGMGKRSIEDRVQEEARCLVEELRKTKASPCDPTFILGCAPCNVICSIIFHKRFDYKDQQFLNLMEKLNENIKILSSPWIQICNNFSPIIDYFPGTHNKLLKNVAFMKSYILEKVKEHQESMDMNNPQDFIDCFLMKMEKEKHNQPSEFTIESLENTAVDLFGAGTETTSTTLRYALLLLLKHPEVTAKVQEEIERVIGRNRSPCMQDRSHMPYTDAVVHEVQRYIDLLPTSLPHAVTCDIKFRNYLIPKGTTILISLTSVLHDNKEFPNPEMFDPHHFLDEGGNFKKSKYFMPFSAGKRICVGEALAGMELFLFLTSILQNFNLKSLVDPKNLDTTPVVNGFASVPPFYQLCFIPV

For the compound `C=C(C)CC1(c2ccccc2)Oc2ccccc2-c2nc3cc(Cl)c(Cl)cc3nc21` (stereo not given), the Potency entry in assay [1], in assay [3] and in assay [4] was “inactive” each time. For the same compound, the activity change, negative = inhibition in assay [2] was -4.89% [at 11.4 µM] (inactive).

Regarding `CC12C=C(/C=C/C=C/c3ccco3)C(C)(C1)C(/C=C/c1ccco1)CC2=O` (stereo not given), the Potency entry in assay [1], in assay [3] and in assay [4] was “inactive” throughout. In addition, the activity change, negative = inhibition in assay [2] is 5.62% [at 11.4 µM] (inactive).

For `COC(=O)NC(c1cccc(F)c1)C(C(C)=O)C(=O)OC` (stereo not given), the Potency entry in assay [1], in assay [3] and in assay [4] was “inactive” throughout. In addition, in assay [2], the activity change, negative = inhibition is -17.1% [at 11.4 µM] (inactive).

As for `CC1CCC2C(=O)N3C(CCC(C)C3c3ccc(-c4ccco4)cc3)C(=O)N2C1c1ccc(-c2ccco2)cc1` (stereo not given), the Potency entry in assay [1], in assay [3] and in assay [4] was “inactive” in each case. In addition, the activity change, negative = inhibition in assay [2] is -11.9% [at 11.4 µM] (inactive).

In the case of `O=C1C2Cc3c([nH]c4ccccc34)C(c3ccccc3)N2C(=O)C2Cc3c([nH]c4ccccc34)C(c3ccccc3)N12` (stereo not given), the Potency entry in assay [1], in assay [3] and in assay [4] was “inactive” each time. Also, in assay [2], the activity change, negative = inhibition was -20.8% [at 11.4 µM] (inactive).

Consider `OCC1OC(c2ccccc2)C=CC1Oc1ccc(C2CCCC2)cc1` (stereo not given), for which the Potency entry in assay [1], in assay [3] and in assay [4] was “inactive” throughout. In addition, the activity change, negative = inhibition in assay [2] was -14.3% [at 11.4 µM] (inactive).

As for `CC(=O)OCC1OC(C#Cc2ccc(Cl)cc2)C=CC1OC(C)=O` (stereo not given), the Potency entry in assay [1] and in assay [3] was “inactive” throughout. In addition, the activity change, negative = inhibition in assay [2] was -14.6% [at 11.4 µM] (inactive) and -6.86% [at 11.4 µM] (inactive). Besides, in assay [4], the Potency was 1 µM (active) and inactive.

As to `CC(=O)Nc1ccc(C2NC(C(=O)O)CCC2C)cc1` (stereo not given), the Potency entry in assay [1], in assay [3] and in assay [4] was “inactive” each time. Also, the activity change, negative = inhibition in assay [2] is -21% [at 11.4 µM] (inactive).

`OCC1OC(C#Cc2ccccc2)C=CC1OCc1ccccc1` (stereo not given): the Potency result in assay [1] and in assay [3] was “inactive” throughout. In assay [2], the activity change, negative = inhibition was -24.2% [at 11.4 µM] (inactive). Besides, in assay [4], the Potency was 0.0126 µM (active).

Take `COC(=O)C/C=C/C(C)C(OC)c1ccccc1Br` (stereo not given): the Potency entry in assay [1], in assay [3] and in assay [4] was “inactive” throughout. Further, the activity change, negative = inhibition in assay [2] is -5.95% [at 11.4 µM] (inactive).

For the compound `C=CCC1(c2ccccc2)Oc2ccc(C)cc2-c2nc3cc(Cl)c(Cl)cc3nc21` (stereo not given), the Potency result in assay [1], in assay [3] and in assay [4] was “inactive” in each case. In addition, in assay [2], the activity change, negative = inhibition is -28.2% [at 11.4 µM] (inactive).

For the compound `CCOC(=O)OCC1OC(c2ccccc2)C=CC1Oc1ccc2oc(=O)cc(C)c2c1` (stereo not given), the Potency result in assay [1], in assay [3] and in assay [4] was “inactive” each time. For the same compound, the activity change, negative = inhibition in assay [2] is -10.6% [at 11.4 µM] (inactive).

`COC(=O)NC(c1ccc2ccccc2c1)C(C(C)=O)C(=O)OC` (stereo not given): the Potency entry in assay [1] and in assay [3] was “inactive” each time. Further, the activity change, negative = inhibition in assay [2] is -19.4% [at 11.4 µM] (inactive). Besides, the Potency in assay [4] was 1.26 µM (active).

Regarding `COC(C(C)/C=C/CC(=O)OCCCc1ccccc1)C1CCCCC1` (stereo not given), the Potency entry in assay [1], in assay [3] and in assay [4] was “inactive” in each case. For the same compound, the activity change, negative = inhibition in assay [2] is -20.5% [at 11.4 µM] (inactive).

In the case of `COC(=O)NC(CC(C)=O)c1cccc(C)c1` (stereo not given), the Potency entry in assay [1], in assay [3] and in assay [4] was “inactive” in each case. Further, in assay [2], the activity change, negative = inhibition is -19.5% [at 11.4 µM] (inactive).

Take `O=C(/C=C/c1ccccc1)N1CCCC1CO` (stereo not given): the Potency entry in assay [1], in assay [3] and in assay [4] was “inactive” throughout. Besides, the activity change, negative = inhibition in assay [2] is -20.7% [at 11.4 µM] (inactive).

For the compound `O=C(O)C1Cc2c([nH]c3ccccc23)C(c2ccccc2)N1` (stereo not given), the Potency result in assay [1] and in assay [4] was “inactive” throughout. In addition, the activity change, negative = inhibition in assay [2] was -14.4% [at 11.4 µM] (inactive). The Potency in assay [3] was 3980 nM (active).

Regarding `COC(=O)NC(c1cccc(C)c1)[C@]1(C(C)=O)CCCC1=O` (stereo not given in full), the Potency entry in assay [1], in assay [3] and in assay [4] was “inactive” in each case. For the same compound, the activity change, negative = inhibition in assay [2] is -27.8% [at 11.4 µM] (inactive).

For `CCOC(=O)[C@]1(C(/C=C/c2ccco2)NC(=O)OC)CCCC1=O` (stereo not given in full), the Potency entry in assay [1], in assay [3] and in assay [4] was “inactive” each time. Also, the activity change, negative = inhibition in assay [2] is -21.5% [at 11.4 µM] (inactive).

For `COC(=O)NC(c1ccc(Cl)cc1)C(C(C)=O)C(=O)OC` (stereo not given), the Potency result in assay [1] and in assay [3] was “inactive” throughout. The activity change, negative = inhibition in assay [2] is -15.4% [at 11.4 µM] (inactive). Also, the Potency in assay [4] was 1.58 µM (active).

As for `CC(=O)OCC1OC(C#Cc2ccccc2)C=CC1O` (stereo not given), the Potency result in assay [1], in assay [3] and in assay [4] was “inactive” throughout. Besides, in assay [2], the activity change, negative = inhibition is -14.6% [at 11.4 µM] (inactive).

Regarding `COc1cccc([C@@H]2Oc3ccc(Br)cc3C(=O)[C@H]2O)c1`, the Potency was 2510 nM (active) in assay [1], 3160 nM (active) in assay [3] and 3.16 µM (active) in assay [4]. Further, the activity change, positive = activation in assay [5] is -74.4% [at 11.4 µM] (inactive).

Turning to `CCOC(=O)OCC1OC(C#Cc2ccc(C)cc2C)C=CC1OC(=O)OCC` (stereo not given), the Potency result in assay [1], in assay [3] and in assay [4] was “inactive” in each case. The activity change, positive = activation in assay [5] was -58.4% [at 11.4 µM] (inactive).

For `COC(c1ccccc1Br)C(C)/C=C/CCO` (stereo not given), the Potency result in assay [1] and in assay [3] was “inactive” in each case. Besides, in assay [5], the activity change, positive = activation is -47.9% [at 11.4 µM] (inactive). For the same compound, in assay [4], the Potency is 1.58 µM (active).

In the case of `COC(=O)C/C=C/C(C)C(OCc1cccc(Br)c1)C(C)C(OC)C1CCCCC1` (stereo not given), in assay [1], the Potency is 2510 nM (active). For the same compound, in assay [5], the activity change, positive = activation was -58% [at 11.4 µM] (inactive). Besides, the Potency entry in assay [3] was “inactive”.

For `CC1CCC2C(=O)N3C(CCC(C)[C@@H]3c3ccc(Br)cc3)C(=O)N2C1c1ccc(Br)cc1` (stereo not given in full), in assay [1], the Potency is 3160 nM (active). Moreover, the activity change, positive = activation in assay [5] is -48.7% [at 11.4 µM] (inactive). Also, the Potency entry in assay [3] was “inactive”.

As for `COC(=O)NC(/C=C/c1ccccc1)[C@]1(C(C)=O)CCCC1=O` (stereo not given in full), the Potency entry in assay [1], in assay [3] and in assay [4] was “inactive” throughout. The activity change, positive = activation in assay [5] was -41.6% [at 11.4 µM] (inactive).

For `C/C=C/C1Oc2ccc(OC)cc2N2C(=O)C(C)C(OCOC)C12` (stereo not given), the Potency entry in assay [1], in assay [3] and in assay [4] was “inactive” in each case. In addition, in assay [5], the activity change, positive = activation was -50.7% [at 11.4 µM] (inactive).

For the compound `COC(=O)C/C=C/C(C)C(OCc1cccc(-c2ccccc2)c1)C1CCCCC1` (stereo not given), the Potency entry in assay [1], in assay [3] and in assay [4] was “inactive” throughout. Also, the activity change, positive = activation in assay [5] is -35.3% [at 11.4 µM] (inactive).

As to `COC(=O)NC(c1cccc(C)c1)C(C(C)=O)C(=O)OC` (stereo not given), the Potency entry in assay [1], in assay [3] and in assay [4] was “inactive” each time. Also, the activity change, positive = activation in assay [5] was -34.6% [at 11.4 µM] (inactive).

As for `CC(=O)Nc1ccc(C2C(C)CCC3C(=O)N4C(CCC(C)[C@@H]4c4ccc(NC(C)=O)cc4)C(=O)N32)cc1` (stereo not given in full), the Potency entry in assay [1], in assay [3] and in assay [4] was “inactive” throughout. The activity change, positive = activation in assay [5] is -34.4% [at 11.4 µM] (inactive).

With `COC(c1ccccc1)C(C)C(OC)C(C)C(OC)C(C)C(C)=O` (stereo not given), the Potency entry in assay [1], in assay [3] and in assay [4] was “inactive” each time. Further, in assay [5], the activity change, positive = activation is -36.1% [at 11.4 µM] (inactive).

For the compound `CCCCCCC1=Cc2cc(OC)c(OC)cc2C(C2(C(=O)OCC)CCCC2=O)O1` (stereo not given), the Potency result in assay [1], in assay [3] and in assay [4] was “inactive” each time. Besides, the activity change, positive = activation in assay [5] was -36.1% [at 11.4 µM] (inactive).

The values above are taken from PubChem BioAssay (NCATS).
